For assay [1], the target named is Lysosomal acid glucosylceramidase (Homo sapiens) (UniProt P04062). Kind of assay: Glucocerebrosidase-p2 (AID 348; in the data active means potency below about 10 µM; further: potency means the concentration at half of the fitted maximal effect). As to conditions: purified GBA, blue fluorogenic substrate, 40 min. The method in brief: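 Compounds titrated from 0.6 nM upwards against 0.2 nM enzyme in pH 5.9 citric acid/KH2PO4, taurocholate, tween-20; blue fluorogenic substrate 80 uM, 40 min room temperature, stopped and read Ex 365/Em 440 for AC50.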

Assay [2] in a line: AP1 Signaling Pathway (AID 357; active means well fitted curve in either direction with a large enough effect, not every such curve was filed as active;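 further: ME-180 reporter cells stimulated with EGF at its EC50 level; on the % scale 0 is the no-effect control and ±100 the full control effect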). The settings on record: ME-180 AP-1-bla reporter, EGF-induced, beta-lactamase ratio, 5 h; at 7.69 µM (top of the series) unless noted. The method in brief:
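Cells are seeded overnight, exposed to compound titrations and an EC50 level of EGF for 5 hours at 37 °C, then loaded with CCF4 dye for 2.5 hours. Beta-lactamase activity under the AP-1 element is read as a blue/green ratio.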

Assay [3] in a line: NFAT Signaling Pathway (AID 444; active means well fitted curve in either direction with a large enough effect, not every such curve was filed as active;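 further: carbachol stimulus at about its EC50 of 1 µM final; on the % scale 0 is the no-effect control and ±100 the full control effect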). The settings on record: Jurkat NFAT-bla M1, carbachol, beta-lactamase ratio, 5 h; at 7.69 µM (top of the series) unless noted. The method in brief: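 Read-out: CCF4 FRET ratio (460 nm/530 nm) after 1 h RT dye loading, used for %activity and AC50 from titration series. Cells: Jurkat NFAT-β-lactamase/M1 line, treated with compound plus 1 uM carbachol for 5 h, 37 °C.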

Assay [4] in a line: Stat Signaling Pathway (AID 446; active means well fitted curve in either direction with a large enough effect, not every such curve was filed as active;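 further: ME-180 cervical cancer cells given 40 pM IL-6 alongside compound; SIE-controlled beta-lactamase reporter measured as 460/530 nm FRET emission ratio; on the % scale 0 is the no-effect control and ±100 the full control effect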). As to conditions: ME-180 (cervical carcinoma) SIE beta-lactamase reporter, IL-6 stimulated, 5 h; at 7.69 µM (top of the series) unless noted. The method in brief:
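IL-6/STAT signaling read in ME-180 cells via an SIE beta-lactamase reporter. Stimulus was 40 pM IL-6 (its AC50) for 5 hrs, so both activation and inhibition register.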

Assay [5] addresses Glucocorticoid receptor (Homo sapiens) (UniProt P04150). Kind of assay: GR-GFP Redistribution (AID 450;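 active means compounds whose dose series gives a full or clear partial fitted curve of increased nuclear translocation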; further: potency means the concentration at half of the fitted maximal effect). As to conditions: U2OS GR-GFP nuclear translocation, laser cytometry, 2 h.
Assay [6] has the same target. The assay is described as follows: GR-EFC Redistribution (AID 451; calls by dose curve; further: potency means the concentration at half of the fitted maximal effect). As to conditions: CHO-K1 GR-EFC translocation, beta-gal luminescence, 2 h. The method in brief: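 Translocation of GR-ED fusion to nuclear EA restores b-gal, read by luminescence after 1 h room-temperature detection. Engineered CHO-K1 biosensor cells, 1,000/well, exposed 2 h at 37 C to titrations up to 46 uM final.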

Assay [7] deals with Mitogen-activated protein kinase 10 (Mus musculus) (UniProt Q61831). Kind of assay: JNK3 AlphaScreen Assay (AID 530; active means well fitted curve in either direction with a large enough effect, not every such curve was filed as active;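 further: kinase came from lysate of stimulated human HepG2 cells; signal reports phosphorylation of biotinylated GST-cJun 1-79 at Ser73 with 10 µM ATP; on the % scale 0 is the no-effect control and ±100 the full control effect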). The settings on record: JNK3 lysate, c-Jun phosphorylation; series mostly up to 57.1 µM. The method in brief: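 Room-temperature AlphaScreen kinase assay; pre-activated HepG2 lysate as JNK3 source, biotin-GST-cJun(1-79) substrate, 10 uM ATP, compound 15 min preincubation.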
(In general: In Alpha technology, singlet oxygen from a donor bead excites a nearby acceptor bead.)

The nature of assay [8]: qHTS Assay for Lipid Storage Modulators (AID 1519; calls by dose curve). As to conditions: Drosophila S3 cells, BODIPY lipid droplet/cell ratio, laser cytometry, cells loaded with oleic acid; for activity change, negative = inhibition: at 57.5 µM (top of the series). The method in brief:
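Cells seeded at 5,000 per well were treated with compounds over a concentration series and loaded with oleic acid (400 uM, as added). Lipid droplet fluorescence (488 nm excitation, 500-530 nm channel) was read by laser-scanning cytometry and normalized to 20 uM Triacsin C.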
A general note: Quantitative high-throughput screening tests each substance at several concentrations.

Assay [9] deals with Dual specificity protein kinase CLK4 (Homo sapiens) (UniProt Q9HAZ1). Kind of assay: qHTS Assay for Inhibitors of CDC-like Kinase 4 (Kinase-Glo Assay) (AID 1770). Further: nearly all actives have a fitted effect of over 65% in size. Further: potency means the concentration at half of the fitted maximal effect. As to conditions: recombinant Clk4, Kinase-Glo ATP depletion luminescence; series mostly up to 66.7 µM. The method in brief:
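Readout: Kinase-Glo luminescence from ATP left after a 4.5 h room-temperature reaction of 25 nM Clk4 with 100 uM RS peptide and 1 uM ATP (final). Buffer: 25 mM Tris pH 7.5, 10 mM MgCl2.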

For assay [10] the target is unchanged. Kind of assay: qHTS Assay for Inhibitors of CDC-like Kinase 4 (ADP-Glo Assay) (AID 1771). Further: nearly all actives have a fitted effect of over 70% in size. Further: potency means the concentration at half of the fitted maximal effect. The settings on record: recombinant CLK4, ADP-Glo luminescence; series mostly up to 80 µM. The method in brief:
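Clk4 (25 nM) was incubated 1 hr at room temperature with 100 uM RS repeat peptide and 1 uM ATP in buffer with 2 mM MgCl2, 0.5 mM EGTA, 2.5 mM DTT. ADP formed was quantified by ADP-Glo luminescence.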

For assay [11] the target is unchanged. Kind of assay: qHTS Assay for Inhibitors of CDC-like Kinase 4 (ADP-FP Assay) (AID 1795). Further: nearly all actives have a fitted effect of over 60% in size. Further: potency means the concentration at half of the fitted maximal effect. The settings on record: Transcreener ADP fluorescence polarization; series mostly up to 50 µM. The method in brief: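 FP readout: Orange Transcreener ADP2 tracer (4 nM) plus ADP antibody, read after 30 min at room temperature. Kinase step: 6.25 nM Clk4, 100 uM RS peptide, 1 uM ATP, pH 7.5, 1 h.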

Assay [12] has as its target 3',5'-cyclic-AMP phosphodiesterase 4B (Homo sapiens) (UniProt Q07343). Kind of assay: qHTS Assay for Inhibitors of PDE-IV (AID 607; active means well fitted activation curve with a large enough effect in the main read-out, with a control signal flat, not every such curve was filed as active; further: % of control where 0% means no effect). As to conditions: HEK293 ACTOne CNG channel cells, membrane potential fluorescence; series mostly up to 22.9 µM. The method in brief:
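Live HEK293 cells with a modified cyclic nucleotide-gated (CNG) channel report intracellular cAMP via membrane-potential dye fluorescence (ex 535/em 590 nm). Endogenous PDE-IV was targeted. Compounds were tested at up to 22.9 uM final; RO 20-1724 100 uM served as control.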

The target of assay [13] is Ubiquitin carboxyl-terminal hydrolase 1 (Homo sapiens) (UniProt O94782). The assay is described as follows: Inhibitors of USP1/UAF1: Pilot qHTS (AID 504865).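 Further: rhodamine fluorescence freed from ubiquitin-rhodamine substrate followed over time; top concentration of the series differs between compounds; on the % scale 0 is the no-effect control and ±100 the full control effect; nearly all actives have a fitted effect of over 35% in size.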 As to conditions: purified USP1/UAF1, Ub-rhodamine cleavage fluorescence; series mostly up to 54.9 µM. The method in brief: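 1nM USP1/UAF1 + cpd, 15 min RT; start w/ Ub-Rho 150nM final; kinetic FL 480/540 nm, 6 reads q60 s. Buffer 50mM HEPES pH 7.8, 0.5mM EDTA, 1mM TCEP, 0.01% Tween-20, 0.1 mg/ml BSA.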

For assay [14], the target named is Cytochrome P450 3A4 (Homo sapiens) (UniProt P08684). Kind of assay: qHTS Assay for Inhibitors and Substrates of Cytochrome P450 3A4 (AID 884). Further: potency means the concentration at half of the fitted maximal effect; nearly all actives have a fitted effect of over 50% in size. The settings on record: recombinant CYP3A4, Luciferin-PPXE luminescence; series mostly up to 57.1 µM. The method in brief:
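20 nM human CYP3A4 with 25 uM Luciferin-PPXE (at KM) in 200 mM KPO4, preincubated 10 min with compound; NADPH regeneration started a 60 min RT reaction. Luciferin detected by luminescence, normalized to 57 uM ketoconazole as full inhibition.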

For assay [15] the target is unchanged. The assay is described as follows: qHTS Assay for Activators of Cytochrome P450 3A4 (AID 885). Further: nearly all actives have a fitted effect of over 65% in size. The settings on record: recombinant CYP3A4, Luciferin-PPXE luminescence, 60 min; series mostly up to 57.1 µM. The method in brief: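 Quantitative HTS format: compounds preincubated with 20nM human CYP3A4 and Luciferin-PPXE substrate at KM, reaction started by NADPH regeneration, stopped after 60 min, luciferase luminescence read 20 min later.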

Assay [16] addresses Cytochrome P450 2C19 (Homo sapiens) (UniProt P33261). The assay is described as follows: qHTS Assay for Inhibitors and Substrates of Cytochrome P450 2C19 (AID 899). Further: potency means the concentration at half of the fitted maximal effect; nearly all actives have a fitted effect of over 60% in size. The settings on record: recombinant CYP2C19, luciferin-H EGE luminescence; series mostly up to 57.1 µM. The method in brief: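 5nM enzyme + 10uM Luciferin-H EGE (=KM), 50mM KPO4; cpd pin-transferred, 10 min 37C; NADPH regen, 60 min 37C; stopped w/ luciferin detection reagent, 20 min; luminescence. Normalized to 57uM ketoconazole (AC100).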

Assay [17] deals with Cytochrome P450 1A2 (Homo sapiens) (UniProt P05177). The assay is described as follows: p450-cyp1a2 (AID 410; calls by dose curve; further: potency means the concentration at half of the fitted maximal effect). The settings on record: recombinant CYP1A2, luciferin-ME demethylation, luminescence; series mostly up to 57 µM. The method in brief:
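Human CYP1A2 (20nM) demethylated Luciferin-ME at its Km (100uM) in 100mM KPO4. After 10 min compound preincubation, NADPH regeneration ran the reaction 60 min at room temperature. Luciferin was read by luminescence, normalized to 57 uM furafylline.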

Setting [18] is: measured here: cell count channel max response.
The mark [19] stands for this setting: measured here: lipid channel max response.

Consider six compounds from PubChem BioAssay (NCATS).

Structures are written as SMILES. Results filed as inconclusive are left out. The source made the active and inactive calls. Unless noted, the call rests on the fitted dose curve; in most records, active means well fitted curve in the direction sought with a large enough effect; inconclusive means small, poorly fitted or top-dose-only effect, or another doubt; inactive means no such curve, though single readings can be large; an effect the other way counts as inactive or inconclusive.

Dual specificity protein kinase CLK4 (Homo sapiens), sequence (Q9HAZ1 whole entry, looked up): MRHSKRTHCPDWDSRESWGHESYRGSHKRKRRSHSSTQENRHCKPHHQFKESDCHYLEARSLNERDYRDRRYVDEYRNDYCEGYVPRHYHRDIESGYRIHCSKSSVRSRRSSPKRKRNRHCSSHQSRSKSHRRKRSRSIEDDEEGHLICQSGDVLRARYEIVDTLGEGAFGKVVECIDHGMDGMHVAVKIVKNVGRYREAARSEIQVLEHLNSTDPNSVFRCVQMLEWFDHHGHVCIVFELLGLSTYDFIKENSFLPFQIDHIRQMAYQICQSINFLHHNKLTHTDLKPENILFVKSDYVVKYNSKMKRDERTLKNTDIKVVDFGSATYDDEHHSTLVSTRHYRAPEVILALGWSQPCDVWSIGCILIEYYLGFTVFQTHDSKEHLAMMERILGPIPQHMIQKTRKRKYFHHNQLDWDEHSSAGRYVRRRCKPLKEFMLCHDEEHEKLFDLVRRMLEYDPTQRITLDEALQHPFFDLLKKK
Ubiquitin carboxyl-terminal hydrolase 1 (Homo sapiens), sequence (O94782 whole entry, looked up): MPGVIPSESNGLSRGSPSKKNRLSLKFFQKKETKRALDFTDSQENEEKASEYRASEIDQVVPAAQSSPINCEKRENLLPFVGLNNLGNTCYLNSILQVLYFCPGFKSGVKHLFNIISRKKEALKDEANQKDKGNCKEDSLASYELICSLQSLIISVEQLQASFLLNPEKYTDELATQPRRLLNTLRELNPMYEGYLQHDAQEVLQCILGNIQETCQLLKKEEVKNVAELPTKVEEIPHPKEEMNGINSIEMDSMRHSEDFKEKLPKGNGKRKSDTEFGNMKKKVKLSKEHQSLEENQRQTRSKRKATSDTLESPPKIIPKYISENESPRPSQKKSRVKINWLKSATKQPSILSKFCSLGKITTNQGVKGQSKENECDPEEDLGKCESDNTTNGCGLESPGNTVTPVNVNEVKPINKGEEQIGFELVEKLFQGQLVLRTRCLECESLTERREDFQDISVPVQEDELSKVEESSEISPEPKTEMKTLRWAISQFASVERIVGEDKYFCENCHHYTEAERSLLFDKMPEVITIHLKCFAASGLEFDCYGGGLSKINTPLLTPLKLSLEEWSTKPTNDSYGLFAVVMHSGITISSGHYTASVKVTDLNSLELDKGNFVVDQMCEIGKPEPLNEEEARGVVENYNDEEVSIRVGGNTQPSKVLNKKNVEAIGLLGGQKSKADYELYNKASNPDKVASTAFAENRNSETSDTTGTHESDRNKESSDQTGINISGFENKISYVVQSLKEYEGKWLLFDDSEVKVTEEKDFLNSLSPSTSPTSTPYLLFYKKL
Lysosomal acid glucosylceramidase (Homo sapiens), sequence (P04062 whole entry, looked up): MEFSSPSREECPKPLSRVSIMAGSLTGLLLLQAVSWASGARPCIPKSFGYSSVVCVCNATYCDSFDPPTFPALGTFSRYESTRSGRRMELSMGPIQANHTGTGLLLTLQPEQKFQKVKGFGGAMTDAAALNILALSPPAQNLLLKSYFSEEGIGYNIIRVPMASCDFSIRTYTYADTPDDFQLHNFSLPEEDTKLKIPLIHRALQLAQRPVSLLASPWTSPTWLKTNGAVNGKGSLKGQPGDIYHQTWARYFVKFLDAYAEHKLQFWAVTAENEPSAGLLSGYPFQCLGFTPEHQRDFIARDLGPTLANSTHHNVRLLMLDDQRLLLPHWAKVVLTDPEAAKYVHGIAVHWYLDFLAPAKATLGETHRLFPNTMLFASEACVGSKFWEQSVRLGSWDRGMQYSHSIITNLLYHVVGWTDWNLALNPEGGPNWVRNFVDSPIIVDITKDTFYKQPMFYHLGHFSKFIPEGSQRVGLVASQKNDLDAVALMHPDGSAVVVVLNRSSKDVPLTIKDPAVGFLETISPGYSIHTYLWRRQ
3',5'-cyclic-AMP phosphodiesterase 4B (Homo sapiens), sequence (Q07343 whole entry, looked up): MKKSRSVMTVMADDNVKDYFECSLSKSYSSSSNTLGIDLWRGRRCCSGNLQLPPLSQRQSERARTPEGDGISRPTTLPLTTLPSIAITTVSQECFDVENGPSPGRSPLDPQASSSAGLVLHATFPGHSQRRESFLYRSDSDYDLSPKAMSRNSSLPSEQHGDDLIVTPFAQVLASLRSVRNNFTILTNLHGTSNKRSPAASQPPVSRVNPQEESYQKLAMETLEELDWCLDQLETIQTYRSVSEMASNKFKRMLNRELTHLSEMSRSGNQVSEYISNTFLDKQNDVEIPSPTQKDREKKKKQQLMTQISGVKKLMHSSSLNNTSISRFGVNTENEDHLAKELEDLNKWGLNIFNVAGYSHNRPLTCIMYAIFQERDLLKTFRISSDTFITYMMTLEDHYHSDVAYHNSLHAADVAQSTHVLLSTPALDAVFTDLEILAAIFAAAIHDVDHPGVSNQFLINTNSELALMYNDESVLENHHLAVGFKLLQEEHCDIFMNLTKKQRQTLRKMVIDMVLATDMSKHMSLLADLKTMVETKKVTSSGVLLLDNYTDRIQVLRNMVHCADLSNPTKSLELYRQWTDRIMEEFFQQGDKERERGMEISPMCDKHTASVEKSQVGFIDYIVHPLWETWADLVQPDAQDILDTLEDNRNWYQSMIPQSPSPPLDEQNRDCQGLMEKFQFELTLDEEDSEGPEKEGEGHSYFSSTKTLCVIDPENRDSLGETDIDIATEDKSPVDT
Cytochrome P450 3A4 (Homo sapiens), sequence (P08684 whole entry, looked up): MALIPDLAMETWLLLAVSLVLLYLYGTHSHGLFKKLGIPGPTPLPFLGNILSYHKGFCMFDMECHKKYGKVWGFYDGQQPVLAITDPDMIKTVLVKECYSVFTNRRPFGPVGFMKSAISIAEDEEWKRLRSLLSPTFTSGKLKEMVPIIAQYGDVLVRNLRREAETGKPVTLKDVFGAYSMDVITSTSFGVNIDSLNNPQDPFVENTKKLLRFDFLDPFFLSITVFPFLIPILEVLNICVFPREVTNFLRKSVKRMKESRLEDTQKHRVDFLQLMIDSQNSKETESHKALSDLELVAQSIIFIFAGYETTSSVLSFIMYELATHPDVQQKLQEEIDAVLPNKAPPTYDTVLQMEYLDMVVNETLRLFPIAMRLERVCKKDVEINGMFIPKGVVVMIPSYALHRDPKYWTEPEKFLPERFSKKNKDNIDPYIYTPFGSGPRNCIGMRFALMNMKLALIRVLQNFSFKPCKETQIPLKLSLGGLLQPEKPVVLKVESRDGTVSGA
Glucocorticoid receptor (Homo sapiens), sequence (P04150 whole entry, looked up, the tested form may be a part): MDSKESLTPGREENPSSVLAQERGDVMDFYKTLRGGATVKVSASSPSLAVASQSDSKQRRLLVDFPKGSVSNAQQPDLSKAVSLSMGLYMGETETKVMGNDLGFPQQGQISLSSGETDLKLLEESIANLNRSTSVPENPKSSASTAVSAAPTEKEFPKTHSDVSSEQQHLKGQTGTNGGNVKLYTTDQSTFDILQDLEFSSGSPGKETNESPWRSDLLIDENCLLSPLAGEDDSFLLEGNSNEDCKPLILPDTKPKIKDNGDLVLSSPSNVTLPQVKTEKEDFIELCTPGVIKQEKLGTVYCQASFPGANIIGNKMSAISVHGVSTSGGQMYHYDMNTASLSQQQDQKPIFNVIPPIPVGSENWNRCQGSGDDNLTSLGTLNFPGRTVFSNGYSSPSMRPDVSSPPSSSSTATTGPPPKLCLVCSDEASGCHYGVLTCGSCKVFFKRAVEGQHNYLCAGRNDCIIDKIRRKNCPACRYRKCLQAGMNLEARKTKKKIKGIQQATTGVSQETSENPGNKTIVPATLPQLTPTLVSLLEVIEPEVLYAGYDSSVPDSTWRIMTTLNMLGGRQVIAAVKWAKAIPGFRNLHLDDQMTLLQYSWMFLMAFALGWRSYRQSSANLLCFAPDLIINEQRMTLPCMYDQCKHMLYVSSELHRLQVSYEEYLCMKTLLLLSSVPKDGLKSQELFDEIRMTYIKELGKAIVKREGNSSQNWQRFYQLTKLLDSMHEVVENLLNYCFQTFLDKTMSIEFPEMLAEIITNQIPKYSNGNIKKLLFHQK
Cytochrome P450 1A2 (Homo sapiens), sequence (P05177 whole entry, looked up): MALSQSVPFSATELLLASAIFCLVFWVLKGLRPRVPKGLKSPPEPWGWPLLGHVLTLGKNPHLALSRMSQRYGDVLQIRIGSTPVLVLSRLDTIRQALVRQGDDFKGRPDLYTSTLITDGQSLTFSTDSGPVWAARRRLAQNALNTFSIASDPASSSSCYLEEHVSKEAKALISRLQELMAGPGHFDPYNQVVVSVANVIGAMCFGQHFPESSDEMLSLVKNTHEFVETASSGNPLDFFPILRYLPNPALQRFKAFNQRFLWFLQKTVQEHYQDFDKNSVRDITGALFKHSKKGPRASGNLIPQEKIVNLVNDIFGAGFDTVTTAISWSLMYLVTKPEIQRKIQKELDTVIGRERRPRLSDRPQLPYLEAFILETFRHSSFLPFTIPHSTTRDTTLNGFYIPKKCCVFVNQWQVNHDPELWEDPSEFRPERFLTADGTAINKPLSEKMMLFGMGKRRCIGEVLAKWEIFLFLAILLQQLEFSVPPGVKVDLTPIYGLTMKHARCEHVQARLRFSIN
Cytochrome P450 2C19 (Homo sapiens), sequence (P33261 whole entry, looked up): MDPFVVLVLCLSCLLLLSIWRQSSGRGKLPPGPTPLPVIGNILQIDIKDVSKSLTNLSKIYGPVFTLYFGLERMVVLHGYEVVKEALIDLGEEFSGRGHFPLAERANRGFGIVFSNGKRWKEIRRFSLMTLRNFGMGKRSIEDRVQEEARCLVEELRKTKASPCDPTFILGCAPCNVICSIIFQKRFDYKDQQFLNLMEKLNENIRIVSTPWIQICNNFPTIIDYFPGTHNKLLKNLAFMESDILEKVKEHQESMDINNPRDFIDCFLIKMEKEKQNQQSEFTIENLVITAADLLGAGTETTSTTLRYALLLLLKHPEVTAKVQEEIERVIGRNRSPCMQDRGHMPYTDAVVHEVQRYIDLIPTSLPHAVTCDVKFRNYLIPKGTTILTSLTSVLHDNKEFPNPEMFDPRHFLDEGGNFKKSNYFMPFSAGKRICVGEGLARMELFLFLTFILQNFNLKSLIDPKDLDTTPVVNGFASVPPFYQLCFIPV

`Cc1nc2cnc(N3CCN(C)CC3)nc2n(C2CC2)c1=O`: the Potency in [1] was > 11.4 µM (inactive); in assay [5], > 9.22 µM (inactive); in assay [6], > 46 µM (inactive). The results for the activity change, negative = inhibition in assay [2], in assay [3] and in [8] were -13.1% (inactive), -3.47% (inactive) and 3.22% (inactive), respectively. In addition, in assay [4], the activity, negative = inhibition was -9.11% (inactive). Further, the Potency entry in assay [7], in assay [9], in assay [10] and in assay [11] was “inactive” each time. In addition, the figures for the max response in [8] (setting [18]) and in assay [8] (setting [19]) were 14.4% and 16.3%, respectively.
`COc1cccc(Cn2c(=O)c(C)nc3cnc(N(C)C)nc32)c1`: the Potency in [1] was > 11.4 µM (inactive); in [5], > 9.22 µM (inactive); in assay [6], > 46 µM (inactive). The values for the activity change, negative = inhibition in assay [2], in assay [3] and in [8] were -23% (inactive), 1.59% (inactive) and -5.5% (inactive), respectively. In assay [4], the activity, negative = inhibition is -11.2% (inactive). Also, the Potency entry in assay [12], in assay [9], in [10], in [11] and in [13] was “inactive” each time. Further, the results for the max response in assay [8] (setting [18]) and in assay [8] (setting [19]) were 19.8% and 12.4%, respectively.
For the compound `COCCn1c(=O)c(-c2ccccc2)nc2cnc(N3CCN(C)CC3)nc21`, the Potency in [1] is > 11.4 µM (inactive); in [5] it was > 9.22 µM (inactive); in assay [6], > 46 µM (inactive). Further, the activity change, negative = inhibition in assay [2] is -12.6% (inactive); in [3] it was 7.66% (inactive); in assay [8] it was 3.96% (inactive). The activity, negative = inhibition in assay [4] is -8.44% (inactive). Moreover, the Potency result in [7], in [12], in assay [9], in [10], in [11] and in assay [13] was “inactive” throughout. Moreover, the max response in [8] (setting [18]) is 11.4%; in assay [8] (setting [19]), 16.1%.
Consider `COc1ccccc1CNc1ncnc2ccc(-c3ccccc3OC)cc12`, for which the Potency is > 11.4 µM (inactive) in [1]; > 46 µM (inactive) in [5]; > 46 µM (inactive) in assay [6]; 6.31 µM (active) in assay [14]; 3.16 µM (active) in assay [16]; 4.47 µM (active) in [9]. Further, the Potency in assay [10] was 4.47 µM (active); in assay [11] it was 1.58 µM (active). Besides, the activity change, negative = inhibition was -19.9% (inactive) in assay [2] and -20% (inactive) in [8]. Further, the Potency result in [7], in assay [15] and in assay [13] was “inactive” in each case. Moreover, the values for the max response in assay [8] (setting [18]) and in assay [8] (setting [19]) were -10.4% and -24.8%, respectively.
On to `N#CCCn1c(=O)c(-c2ccc(F)cc2)nc2cnc(OCc3ccccc3)nc21`, for which the Potency is > 11.4 µM (inactive) in [1], 1.58 µM (active) in assay [17], > 9.22 µM (inactive) in [5] and > 46 µM (inactive) in [6]. The values for the activity change, negative = inhibition in assay [3] and in assay [8] were -4.49% (inactive) and -1.54% (inactive), respectively. Besides, in assay [4], the activity, negative = inhibition is -20.1% (inactive). The Potency result in assay [7], in [12], in assay [15], in assay [9], in assay [10] and in assay [11] was “inactive” in each case. Further, in assay [13], the Potency entry was “inactive”. For the same compound, the max response is 0.762% in assay [8] (setting [18]) and -3.12% in assay [8] (setting [19]).
Regarding `COCCn1c(=O)c(C)nc2cnc(Oc3cccc(Cl)c3)nc21`, the Potency is > 11.4 µM (inactive) in assay [1], 12.6 µM (active) in assay [17], > 9.22 µM (inactive) in assay [5] and > 46 µM (inactive) in [6]. In addition, the activity change, negative = inhibition was -12% (inactive) in assay [2], 10.5% (inactive) in assay [3] and 4.18% (inactive) in assay [8]. The activity, negative = inhibition in assay [4] is -4.78% (inactive). Moreover, the Potency entry in assay [7], in assay [15], in [9], in assay [10], in assay [11] and in assay [13] was “inactive” each time. Also, the max response in [8] (setting [18]) was found to be 15.1%; in assay [8] (setting [19]), 17.8%.
